What all share (test): DAPPL (digital affinity profiling via proximity ligation, sequencing); 10 mM Tris-HCl pH 7.5, 50 mM NaCl, 1 mM DTT, 4% glycerol, room temperature, 30 min; GST-TFs on glutathione beads, 16-mer random dsDNA library, 0.1% formaldehyde crosslink after washing; high values mean tight binding
Conditions in all cases: protein: recombinant; tags: N-terminal GST; dsDNA, one strand shown

One assay deals with T1, ERF (Homo sapiens, UniProt P50548 1-548).
T1 sequence: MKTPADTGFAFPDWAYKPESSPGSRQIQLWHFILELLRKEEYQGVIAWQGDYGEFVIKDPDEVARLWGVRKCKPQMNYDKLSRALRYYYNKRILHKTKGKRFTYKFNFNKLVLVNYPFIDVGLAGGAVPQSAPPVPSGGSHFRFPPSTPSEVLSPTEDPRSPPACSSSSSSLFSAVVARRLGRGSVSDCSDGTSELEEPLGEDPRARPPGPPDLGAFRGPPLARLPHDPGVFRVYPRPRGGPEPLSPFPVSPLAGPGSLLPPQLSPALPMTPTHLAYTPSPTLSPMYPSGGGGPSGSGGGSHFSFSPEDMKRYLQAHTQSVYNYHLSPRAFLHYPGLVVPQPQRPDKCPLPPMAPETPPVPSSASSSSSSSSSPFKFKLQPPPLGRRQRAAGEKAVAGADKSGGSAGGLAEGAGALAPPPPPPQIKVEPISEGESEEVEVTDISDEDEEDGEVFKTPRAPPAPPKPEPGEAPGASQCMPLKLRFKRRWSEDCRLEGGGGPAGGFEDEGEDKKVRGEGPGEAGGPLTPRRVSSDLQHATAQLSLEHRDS
In short, it runs like this: (§1)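 Each value of binding signal is a hexamer's read frequency for a factor divided by the same hexamer's frequency in the tag-only sample. Barcoded, bead-captured GST fusions of human transcription factors made in yeast were pooled with that sample and incubated with 200 nmole of a random double-stranded 16-mer DNA library in Tris/NaCl/DTT/glycerol buffer at room temperature for 30 min. Washing, 0.1% formaldehyde crosslinking, proximity ligation, PCR and Illumina NextSeq500 sequencing followed.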

The next assay deals with T2, ETV3L (Homo sapiens, UniProt Q6ZN32 1-361).
T2 sequence: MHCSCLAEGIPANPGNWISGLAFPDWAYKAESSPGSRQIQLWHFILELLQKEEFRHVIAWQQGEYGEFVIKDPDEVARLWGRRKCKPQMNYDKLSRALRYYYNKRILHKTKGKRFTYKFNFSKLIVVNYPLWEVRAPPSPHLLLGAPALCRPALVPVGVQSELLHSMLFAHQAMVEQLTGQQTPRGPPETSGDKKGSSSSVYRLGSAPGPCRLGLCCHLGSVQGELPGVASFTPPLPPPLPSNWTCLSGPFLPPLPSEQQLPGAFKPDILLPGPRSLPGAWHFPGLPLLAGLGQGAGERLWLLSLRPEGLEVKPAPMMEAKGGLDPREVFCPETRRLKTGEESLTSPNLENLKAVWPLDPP
The essentials: as §1

A further assay addresses T3, ETS2 (Homo sapiens, UniProt P15036 1-469).
T3 sequence: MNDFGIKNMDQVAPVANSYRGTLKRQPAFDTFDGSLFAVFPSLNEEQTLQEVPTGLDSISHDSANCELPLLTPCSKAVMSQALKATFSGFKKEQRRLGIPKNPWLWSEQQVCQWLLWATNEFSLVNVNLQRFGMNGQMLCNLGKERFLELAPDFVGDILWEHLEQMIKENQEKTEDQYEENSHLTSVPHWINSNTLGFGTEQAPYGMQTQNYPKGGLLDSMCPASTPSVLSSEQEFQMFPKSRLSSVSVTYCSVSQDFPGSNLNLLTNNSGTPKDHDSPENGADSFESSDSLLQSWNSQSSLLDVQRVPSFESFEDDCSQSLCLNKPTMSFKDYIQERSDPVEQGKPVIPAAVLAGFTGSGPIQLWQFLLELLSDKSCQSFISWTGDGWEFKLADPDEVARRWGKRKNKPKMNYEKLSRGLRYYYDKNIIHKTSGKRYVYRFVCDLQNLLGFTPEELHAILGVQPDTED
The essentials:
as §1

The next assay addresses T4, ETV7 (Homo sapiens, UniProt Q9Y603 1-341).
T4 sequence: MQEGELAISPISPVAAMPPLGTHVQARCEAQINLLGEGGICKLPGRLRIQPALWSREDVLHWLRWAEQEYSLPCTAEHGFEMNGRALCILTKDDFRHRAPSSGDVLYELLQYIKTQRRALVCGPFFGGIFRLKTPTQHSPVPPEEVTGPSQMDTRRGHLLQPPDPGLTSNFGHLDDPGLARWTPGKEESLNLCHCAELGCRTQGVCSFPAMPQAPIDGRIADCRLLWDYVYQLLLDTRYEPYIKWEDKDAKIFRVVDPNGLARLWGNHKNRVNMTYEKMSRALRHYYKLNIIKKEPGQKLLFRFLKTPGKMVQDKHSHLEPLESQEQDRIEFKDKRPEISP
The essentials:
as §1

In the next assay the target is T5, ELF5 (Homo sapiens, UniProt Q9UKW6-2 1-255).
T5 sequence: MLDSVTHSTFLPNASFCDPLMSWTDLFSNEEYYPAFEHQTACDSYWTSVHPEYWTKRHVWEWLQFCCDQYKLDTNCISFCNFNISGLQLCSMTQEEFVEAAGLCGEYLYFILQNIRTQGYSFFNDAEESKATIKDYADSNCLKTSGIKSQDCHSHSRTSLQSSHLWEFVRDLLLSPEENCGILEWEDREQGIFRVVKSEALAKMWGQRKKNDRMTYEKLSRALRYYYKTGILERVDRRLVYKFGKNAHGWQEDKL
In short, it runs like this: as §1

In another assay the target is T6, ETV3 (Homo sapiens, UniProt P41162-2 1-143).
T6 sequence: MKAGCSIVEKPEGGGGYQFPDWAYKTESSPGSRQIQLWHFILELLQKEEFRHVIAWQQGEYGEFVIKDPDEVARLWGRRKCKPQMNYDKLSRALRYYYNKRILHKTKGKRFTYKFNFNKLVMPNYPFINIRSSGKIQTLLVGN
In short, it runs like this:
as §1

The next assay concerns the target ETV6 (Homo sapiens, UniProt P41212 1-452). In short, it runs like this: as §1
A further assay addresses T7, SPDEF (Homo sapiens, UniProt O95238 1-335).
T7 sequence: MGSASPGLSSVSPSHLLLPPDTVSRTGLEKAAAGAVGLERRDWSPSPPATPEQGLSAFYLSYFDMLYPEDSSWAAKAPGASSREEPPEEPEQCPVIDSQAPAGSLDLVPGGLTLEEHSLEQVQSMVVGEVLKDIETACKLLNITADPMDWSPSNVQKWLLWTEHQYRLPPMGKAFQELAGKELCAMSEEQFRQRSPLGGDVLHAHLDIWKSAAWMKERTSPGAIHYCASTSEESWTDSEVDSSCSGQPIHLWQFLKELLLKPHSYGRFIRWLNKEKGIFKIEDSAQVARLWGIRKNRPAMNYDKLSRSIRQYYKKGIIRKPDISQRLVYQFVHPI
The essentials:
as §1

ETV6, sequence (P41212 whole entry): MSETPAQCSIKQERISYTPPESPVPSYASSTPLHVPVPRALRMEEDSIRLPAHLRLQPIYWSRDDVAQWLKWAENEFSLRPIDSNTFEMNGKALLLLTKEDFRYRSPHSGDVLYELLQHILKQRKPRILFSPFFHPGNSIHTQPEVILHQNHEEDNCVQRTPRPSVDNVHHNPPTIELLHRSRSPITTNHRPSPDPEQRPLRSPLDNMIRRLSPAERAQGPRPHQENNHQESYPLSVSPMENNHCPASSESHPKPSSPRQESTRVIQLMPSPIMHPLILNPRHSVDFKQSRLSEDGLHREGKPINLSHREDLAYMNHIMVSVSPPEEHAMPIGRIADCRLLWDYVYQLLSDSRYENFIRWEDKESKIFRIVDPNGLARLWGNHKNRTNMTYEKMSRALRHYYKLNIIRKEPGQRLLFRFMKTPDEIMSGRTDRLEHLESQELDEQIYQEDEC

For GTTTGG, the binding signal with ERF was 1.11 fold enrichment (6-mer frequency, TF over GST control); in the assay with ETV3L, 1.09 fold enrichment (6-mer frequency, TF over GST control); with ETS2, 1.07 fold enrichment (6-mer frequency, TF over GST control); with ETV7, 1.12 fold enrichment (6-mer frequency, TF over GST control); with ELF5, 1.1 fold enrichment (6-mer frequency, TF over GST control); with ETV3, 1.1 fold enrichment (6-mer frequency, TF over GST control).
Turning to AAGCGA, the binding signal with ERF was 1.02 fold enrichment (6-mer frequency, TF over GST control); with ETV3L, 1.02 fold enrichment (6-mer frequency, TF over GST control); with ETS2, 1.05 fold enrichment (6-mer frequency, TF over GST control); with ETV7, 1.09 fold enrichment (6-mer frequency, TF over GST control); with ELF5, 1.07 fold enrichment (6-mer frequency, TF over GST control); with ETV3, 1.12 fold enrichment (6-mer frequency, TF over GST control). In addition, the binding signal in the assay with ETV6 is 1.05 fold enrichment (6-mer frequency, TF over GST control).
For the sequence AAGCAA, the binding signal is 1.01 fold enrichment (6-mer frequency, TF over GST control) with ERF; 1.01 fold enrichment (6-mer frequency, TF over GST control) in the assay with ETV3L; 1.11 fold enrichment (6-mer frequency, TF over GST control) with ETS2; 1.05 fold enrichment (6-mer frequency, TF over GST control) in the assay with ETV7; 1.03 fold enrichment (6-mer frequency, TF over GST control) in the assay with ELF5; 1.12 fold enrichment (6-mer frequency, TF over GST control) in the assay with ETV3. In addition, in the assay with ETV6, the binding signal was 1.02 fold enrichment (6-mer frequency, TF over GST control).
For the sequence CCATTA, the binding signal is 1.07 fold enrichment (6-mer frequency, TF over GST control) with ERF; 1.16 fold enrichment (6-mer frequency, TF over GST control) with ETV3L; 1.12 fold enrichment (6-mer frequency, TF over GST control) with ETS2; 1.13 fold enrichment (6-mer frequency, TF over GST control) with ETV7; 1.08 fold enrichment (6-mer frequency, TF over GST control) in the assay with ELF5; 1.11 fold enrichment (6-mer frequency, TF over GST control) with ETV3. For the same sequence, the binding signal with ETV6 was 1.13 fold enrichment (6-mer frequency, TF over GST control).
For the sequence AACAGC, the binding signal is 1.15 fold enrichment (6-mer frequency, TF over GST control) in the assay with ERF; 1.05 fold enrichment (6-mer frequency, TF over GST control) in the assay with ETV3L; 1.08 fold enrichment (6-mer frequency, TF over GST control) with ETS2; 1.21 fold enrichment (6-mer frequency, TF over GST control) in the assay with ETV7; 1.09 fold enrichment (6-mer frequency, TF over GST control) in the assay with ELF5; 1.13 fold enrichment (6-mer frequency, TF over GST control) with ETV3. Moreover, the binding signal with ETV6 is 1.1 fold enrichment (6-mer frequency, TF over GST control).
In the case of ACGATC, the binding signal with ERF is 1.16 fold enrichment (6-mer frequency, TF over GST control); with ETV3L it was 1.02 fold enrichment (6-mer frequency, TF over GST control); with ETS2, 1.14 fold enrichment (6-mer frequency, TF over GST control); with ETV7 it was 1 fold enrichment (6-mer frequency, TF over GST control); with ELF5, 1.01 fold enrichment (6-mer frequency, TF over GST control); with ETV3, 1.03 fold enrichment (6-mer frequency, TF over GST control).
As for TCATGG, the binding signal in the assay with ERF was 1.07 fold enrichment (6-mer frequency, TF over GST control); with ETV3L, 1.05 fold enrichment (6-mer frequency, TF over GST control); with ETS2 it was 1.1 fold enrichment (6-mer frequency, TF over GST control); with ETV7 it was 1.1 fold enrichment (6-mer frequency, TF over GST control); with ELF5, 1.07 fold enrichment (6-mer frequency, TF over GST control); with ETV3 it was 1.11 fold enrichment (6-mer frequency, TF over GST control). In addition, the binding signal with ETV6 was 1.11 fold enrichment (6-mer frequency, TF over GST control).
In the case of TCAATG, the binding signal in the assay with ERF was 1.11 fold enrichment (6-mer frequency, TF over GST control); with ETV3L it was 1.05 fold enrichment (6-mer frequency, TF over GST control); with ETS2, 1.06 fold enrichment (6-mer frequency, TF over GST control); in the assay with SPDEF it was 1.12 fold enrichment (6-mer frequency, TF over GST control); in the assay with ETV3, 1.06 fold enrichment (6-mer frequency, TF over GST control); with ETV6 it was 1.05 fold enrichment (6-mer frequency, TF over GST control).
